Data from the supplement of paper PMC7411054.
Counter-ions that a name gives are not always drawn.

What was measured:
Experiment in all cases: lowest phenotypically active concentration; higher = less potent
Settings in all cases: treatment time: 24 h
[1] = test system: HepG2-ACTB-RAB5A
How it was run: (§1)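 Two criteria together defined phenotypic activity: deviation and reproducibility. Deviation meant ≥3 of 4 wells beyond the 95th percentile of Euclidean distances in solvent control wells, and reproducibility meant a median replicate Pearson correlation above the 95th percentile of non-replicates. Wells had been treated for 24 h at 0.3, 1, 3 or 9 µM in fifteen gene-edited A549, HepG2 and WPMY1 reporter lines before live imaging.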

[2] = test system: HepG2-CANX-COX4
How it was run: as §1

[3] = test system: HepG2-GM130-SQSTM1
How it was run: as §1

[4] = test system: HepG2-TP53BP1-CLTA
How it was run: as §1

[5] = test system: HepG2-TUBA1B-RELA
How it was run: as §1

[6] = test system: WPMY1-ACTB-RAB5A
How it was run: as §1

[7] = test system: WPMY1-CANX-COX4
How it was run: as §1

[8] = test system: WPMY1-GM130-SQSTM1
How it was run: as §1

[9] = test system: WPMY1-TP53BP1-CLTA
How it was run: as §1

[10] = test system: WPMY1-TUBA1B-RELA
How it was run: as §1

Measured: lowest phenotypically active concentration

C[C@@H](CN1CCC(n2c(=O)[nH]c3cc(Cl)ccc32)CC1)NC(=O)c1ccc2ccccc2c1
3 µM: [5]
9 µM: all other assays above

CCNC(=O)c1noc(-c2cc(C(C)C)c(O)cc2O)c1-c1ccc(CN2CCOCC2)cc1
≤ 0.3 µM: all assays above

CCCCCCCCCCCCCCCC[n+]1ccn(Cc2ccccc2)c1C
3 µM: [6] | [8] | [9] | [10]
1 µM: all other assays above

COc1cc(C(=O)N2CCC(N3CCN(C)CC3)CC2)ccc1Nc1ncc2c(n1)N(C)c1ccccc1C(=O)N2C
3 µM: [4] | [6] | [7] | [9]
1 µM: all other assays above

COc1c(Nc2cc(C)[nH]n2)nc(Sc2ccc(S(=O)(=O)Cc3cccc([N+](=O)[O-])c3F)cc2F)nc1N1CCOCC1 [Centrinone]
1 µM: [3] | [6]
9 µM: [1]
3 µM: all other assays above

Cc1nc(Nc2ncc(C(=O)Nc3c(C)cccc3Cl)s2)cc(N2CCN(CCO)CC2)n1 [dasatinib]
≤ 0.3 µM: all assays above

COc1ccc(S(=O)(=O)N(CCO)c2ccccc2CN(C)C/C=C/c2ccc(Cl)cc2)cc1
3 µM: [2]
9 µM: all other assays above

C[C@H]1[C@H]2CC[C@H]3[C@@H]4CC=C5C[C@@H](N(C)C)CC[C@]5(C)[C@H]4CC[C@]23CN1C [Conessine]
1 µM: [4] | [8]
9 µM: [1] | [2] | [6] | [10]
3 µM: all other assays above

Nc1nc(S)c2[nH]cnc2n1 [thioguanine]
9 µM: [1] | [9] | [10]
1 µM: all other assays above

COc1cc2c(cc1-c1c(C)noc1C)ncc1[nH]c(=O)n([C@H](C)c3ccccn3)c12 [I-BET 151 dihydrochloride]
1 µM: [1]
3 µM: all other assays above

COc1cc2c(NC3CCN(C(C)C)CC3)nc(N3CCC(F)(F)CC3)nc2cc1OCCCN1CCCC1
≤ 0.3 µM: [1] | [3] | [5] | [8]
1 µM: all other assays above

Clc1ccc(N/N=C(\c2ccccc2)c2ccccn2)nc1
≤ 0.3 µM: [1] | [2] | [4] | [5]
1 µM: all other assays above

O=C(OC12CC3CC(CC(C3)C1)C2)c1ccc(NCc2cc(O)ccc2O)cc1 [Adaphostin]
1 µM: [1] | [6] | [7] | [8] | [10]
3 µM: all other assays above

CC(=O)NC1=NN(C(C)=O)C(C)(c2ccccc2)S1 (stereo not given)
9 µM: [1] | [3] | [7]
3 µM: all other assays above

OC[C@H]1O[C@@H](n2cnc3c(NCc4ccco4)ncnc32)[C@H](O)[C@@H]1O [Kinetin riboside]
3 µM: [3] | [4] | [7] | [10]
1 µM: all other assays above

COc1ccc(-c2ccc3ncc4c(c3c2)n(-c2ccc(N3CCNCC3)c(C(F)(F)F)c2)c(=O)n4C)cn1
≤ 0.3 µM: all assays above

Nc1ncnc2c1c(-c1cnc3[nH]ccc3c1)nn2C1CCCC1
≤ 0.3 µM: [2] | [3] | [4] | [5] | [9]
1 µM: all other assays above

COc1ccccc1S(=O)(=O)Nc1ccc2c(c1)CN(C)C(=O)N2
1 µM: [1]
9 µM: [9]
3 µM: all other assays above

O=C(Nc1c[nH]nc1-c1nc2cc(CN3CCOCC3)ccc2[nH]1)NC1CC1
≤ 0.3 µM: all assays above

C=CC(=O)Nc1cccc(Nc2nc(Nc3ccc(OCCOC)cc3)ncc2F)c1
9 µM: [4] | [5] | [9]
3 µM: all other assays above

CN1CC[C@H](c2c(O)cc(O)c3c(=O)cc(-c4ccccc4Cl)oc23)[C@H](O)C1 [Flavopiridol hydrochloride]
≤ 0.3 µM: all assays above

Nc1ncn([C@@H]2O[C@H](CO)[C@@H](O)[C@H]2O)c(=O)n1 [5-Azacytidine]
1 µM: [5] | [8]
≤ 0.3 µM: [1] | [2] | [3] | [4]
3 µM: all other assays above

CC[C@]1(O)C[C@@H]2CN(CCc3c([nH]c4ccccc34)[C@@](C(=O)OC)(c3cc4c(cc3OC)N(C=O)[C@H]3[C@@](O)(C(=O)OC)[C@H](OC(C)=O)[C@]5(CC)C=CCN6CC[C@]43[C@@H]65)C2)C1 [vincristine]
≤ 0.3 µM: all assays above

O=C(O)c1ccc(Nc2ncc3c(n2)-c2ccc(Cl)cc2C(c2c(F)cccc2F)=NC3)cc1
3 µM: [7]
9 µM: [8]
≤ 0.3 µM: all other assays above

COc1ccc(C[C@H](N)C(=O)N[C@H]2[C@@H](O)[C@H](n3cnc4c(N(C)C)ncnc43)O[C@@H]2CO)cc1 [Puromycin dihydrochloride]
1 µM: [7] | [9] | [10]
≤ 0.3 µM: all other assays above

CCCC1(CCC)CCC2(CCN(CCCN(CC)CC)C2)CC1 [Atiprimod dihydrochloride]
≤ 0.3 µM: [5]
1 µM: all other assays above

Cc1ccc2nc(NCCN)c3ncc(C)n3c2c1
3 µM: all assays above

COCC(=O)O[C@]1(CCN(C)CCCc2nc3ccccc3[nH]2)CCc2cc(F)ccc2[C@@H]1C(C)C [mibefradil]
3 µM: [5]
9 µM: all other assays above

COc1cc(OC2CCN(C)CC2)ccc1Nc1ncc2c(n1)n(C1CCCC1)c(=O)n2C
3 µM: [1] | [3]
9 µM: all other assays above
